We go through six sequences from the supplement of paper PMC6555819.

Holding throughout (test): PBM binding z-score (relative to random genomic background probes); higher = stronger binding; sequences stand for … in GC…GCGATTGACAGCGTAGAATGAAGG
In test [1] the test system is FXR:RXRa (NR concentration 270 nM, RXRa partner concentration 90 nM). In short, it runs like this: (§1)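 Each nuclear receptor dimer, without ligand, was incubated for 1 h on custom Agilent 4×180K protein-binding microarrays. Binding was detected with antibodies against each partner (one per run), and scanned fluorescence was regression-normalized. The binding z-scores are referenced to random human genomic background probes.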

Test [2] has as its system LXRa:RXRa (NR concentration 270 nM, RXRa partner concentration 90 nM). In short, it runs like this:
as §1

In test [3] the test system is LXRa homodimer (NR concentration 270 nM). In short, it runs like this: as §1
In test [4] the test system is LXRb:RXRa (NR concentration 270 nM, RXRa partner concentration 90 nM). Summed up:
as §1

Test [5] concerns LXRb homodimer (NR concentration 270 nM). Summed up:
as §1

In test [6] the test system is PPARa:RXRa (NR concentration 270 nM, RXRa partner concentration 90 nM). Summed up: as §1
In test [7] the test system is PPARg:RXRa (NR concentration 180 nM, RXRa partner concentration 90 nM). Summed up:
as §1

The subject of test [8] is PPARg:RXRa 270nM:90nM, anti-RXR (NR concentration 270 nM, RXRa partner concentration 90 nM). In short, it runs like this: as §1
The test system of test [9] is PPARg:RXRa 30nM:10nM, anti-RXR (NR concentration 30 nM, RXRa partner concentration 10 nM). Summed up:
as §1

Test [10] has as its system PPARg:RXRa 90nM:30nM, anti-RXR (NR concentration 90 nM, RXRa partner concentration 30 nM). Summed up:
as §1

The subject of test [11] is PPARg:RXRa DBDmut IVT, anti-RXR (DBD mutation: RXRa K156A/R161A, NR concentration 270 nM, RXRa partner concentration 90 nM). Summed up: as §1
Test [12] deals with PPARg:RXRa IVT, anti-PPARg (NR concentration 270 nM, RXRa partner concentration 90 nM). In short, it runs like this: as §1
Test [13] deals with PPARg DBDmut:RXRa IVT, anti-PPARg (DBD mutation: PPARg1 K132A/R137A, NR concentration 270 nM, RXRa partner concentration 90 nM). In short, it runs like this:
as §1

The test system of test [14] is PPARg DBDmut IVT, anti-PPARg (DBD mutation: PPARg1 K132A/R137A, NR concentration 270 nM). In short, it runs like this:
as §1

Test [15] deals with PPARg homodimer (NR concentration 180 nM). In short, it runs like this: as §1
For test [16], the system named is PXR:RXRa (NR concentration 270 nM, RXRa partner concentration 90 nM). In short, it runs like this:
as §1

For test [17], the system named is PXR homodimer (NR concentration 270 nM). Summed up: as §1
Test [18] deals with RARa:RXR (NR concentration 270 nM, RXRa partner concentration 90 nM). In short, it runs like this: as §1
Test [19] concerns RARa homodimer (NR concentration 270 nM). In short, it runs like this:
as §1

Test [20] deals with RARb:RXRa (NR concentration 270 nM, RXRa partner concentration 90 nM). Summed up:
as §1

In the case of TCATATTGGTAAAAGGTGAAAGTCGGTGTGGTAA, the PBM binding z-score in test [1] stood at 1.65; in test [2], 1.92; in test [3], 0.474; in [4], 2.06; in test [5], 0.291; in test [6] it was 3.73. The PBM binding z-score worked out at 3.98 in test [7]; 5.67 in [8]; 5.38 in test [9]; 6.18 in test [10]; 2.97 in test [11]; 2.77 in test [12]. Further, the PBM binding z-score in [13] was 1.12; in [14] it was 2.43; in test [15] it was 2.62; in [16] it was 1.43; in [17], 0.68; in [18] it was 2.1. For the same sequence, the PBM binding z-score is 2.36 in [19] and 2.01 in test [20].

Consider CATGCAGGGTCAGCTAGGCCAGAGTAGGGACGGC, for which the PBM binding z-score is 4.4 in test [1]; 2.77 in [2]; -0.597 in test [3]; 2.03 in test [4]; -0.151 in [5]; 4.36 in [6]. Also, the PBM binding z-score in [7] was determined as 2.66; in test [8], 3.1; in test [9] it was 0.694; in test [10], 1.84; in [11] it was 0.734; in test [12], 1.98. Moreover, the PBM binding z-score in test [13] is 0.517; in test [14], -0.095; in test [15] it was 0.728; in test [16] it was 2.2; in test [17] it was -0.234; in [18] it was 3.27. Moreover, the PBM binding z-score in test [19] is -0.247; in test [20] it was 4.14.

Take CCTAGCAGGCAAGGGTCACTCAAGCATTTCGCTT: the PBM binding z-score was 2.9 in test [1]; 2.67 in [2]; -0.242 in [3]; 2.45 in test [4]; -0.627 in [5]; 3.8 in test [6]. For the same sequence, the PBM binding z-score in test [7] was 1.77; in test [8] it was 3.27; in [9], 0.737; in test [10], 2.48; in test [11] it was 0.337; in test [12], 0.835. Besides, the PBM binding z-score in test [13] was -1.27; in test [14] it was -1.7; in [15], 1.35; in [16], 2.99; in test [17] it was -0.946; in [18] it was 3.86. For the same sequence, the PBM binding z-score in test [19] is -0.178; in test [20] it was 3.31.

Turning to CCTACTGGGCCAAGGACATTGATCAGTCAAAGCA, the PBM binding z-score was -0.284 in [1]; -0.572 in test [2]; -0.118 in test [3]; -0.778 in test [4]; -0.99 in [5]; -0.141 in [6]. Besides, the PBM binding z-score in test [7] amounted to 0.757; in [8], 0.967; in [9] it was 0.164; in test [10], 0.46; in [11], 3.42; in test [12], 3.05. Also, the PBM binding z-score is -0.364 in test [13]; -0.839 in test [14]; -0.294 in test [15]; -0.555 in [16]; -0.0775 in test [17]; -0.237 in test [18]. Besides, the PBM binding z-score in [19] was -0.533; in test [20] it was 0.145.

On to AGTCAAAGTTCACTAGGTAACGTACGATTCAGCT, for which the PBM binding z-score in test [1] was found to be 5.6; in test [2], 5.41; in test [3] it was 3.55; in [4], 3.27; in test [5], 0.963; in [6], 4.79. Also, the PBM binding z-score in [7] was found to be 7.47; in test [8], 6.6; in test [9], 3.88; in test [10], 5.98; in [11] it was 3.29; in test [12], 5.13. Further, the PBM binding z-score in test [13] worked out at 1.36; in test [14], 1.27; in test [15], 3.23; in test [16], 4.37; in test [17], 3.12; in [18], 3.45. Further, the PBM binding z-score in test [19] came out at 1.53; in test [20], 4.71.

With TCTTGTAGATCAACAGGAGGTTGAGAAAGATCGA, the PBM binding z-score in test [1] was -0.0264; in test [2], -0.201; in test [3] it was -0.188; in [4], -0.211; in test [5], -0.144; in test [6], 0.467. Moreover, the PBM binding z-score was -0.1 in [7]; 1.33 in test [8]; 2.81 in [9]; 2.24 in test [10]; 1.36 in test [11]; 0.267 in [12]. The PBM binding z-score in test [13] was 0.852; in [14] it was -0.116; in [15], -0.716; in test [16], 0.0835; in test [17] it was -0.557; in test [18], 0.0993. Also, the PBM binding z-score was -0.378 in [19] and -0.147 in test [20].
